A selection: hits, their analogues and other compounds. The true share with any hit is near 3.3%.
USP1-UAF1 inh: Inhibitors of USP1/UAF1: Primary Screen | Potency, µM (titrated, usually from 57.1 µM), without a hit: at the highest dose activity change, negative = inhibition, hits mostly inhibitors | 390,000 tested, 0.23% active | recombinant USP1/UAF1, Ub-Rhodamine cleavage fluorescence | Ubiquitin carboxyl-terminal hydrolase 1 (Homo sapiens), O94782; further: potency means the concentration at half of the fitted maximal effect; nearly all actives have a fitted effect of over 60% in size
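USP1/UAF1 complex at 1 nM was preincubated with compound for 15 min at room temperature, then Ub-Rho substrate (150nM final) was added. Fluorescence (480/540 nm) was read kinetically, 6 reads every 60 seconds.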
WRN helicase inh: qHTS for Inhibitors of WRN Helicase. WRN helicase unwinding, fluorescent forked duplex, kinetic. Bifunctional 3'-5' exonuclease/ATP-dependent helicase WRN (Homo sapiens), Q14191. Potency, µM (titrated, usually from 114 µM), without a hit: at the top dose activity change, negative = inhibition, usual class: inhibitors. 360,000 tested, 0.46% active. AID 651768, 2012; further: potency means the concentration at half of the fitted maximal effect; nearly all actives have a fitted effect of over 55% in size
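WRN at 20 nM final preincubated with compound 15 min at room temperature; reaction started with 100 nM fluorophore/quencher forked duplex oligonucleotide and 2 mM ATP final. Unwinding followed kinetically by red fluorescence (ex 525, em 598 nm).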
PLK1 PBD block: qHTS for Inhibitors of PLK1-PDB (polo-like kinase 1 - polo-box domain): Primary Screen; Serine/threonine-protein kinase PLK1 (Homo sapiens), P53350; Plk1 PBD binding of FITC phosphopeptide, fluorescence polarization; Potency, µM, inactives show max response, negative = inhibition, hits mostly inhibitors; 360,000 tested, 2.8% active; further: potency means the concentration at half of the fitted maximal effect; series mostly up to about 57 µM; nearly all actives have a fitted effect of over 65% in size
USP2a block: qHTS Assay for Inhibitors of Ubiquitin-specific Protease USP2a Using CHOP2 as the Reporter; 330,000 tested, 0.01% active; AID 463254, 2010; Potency, µM (highest dose often 38.3 µM), for the others: at the highest dose activity change, negative = inhibition, actives largely listed as inhibitors; USP2 core, Ub-CHOP2 coupled fluorogenic reporter, 485/531;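 further: potency means the concentration at half of the fitted maximal effect; plate controls were DMSO wells for no effect and full inhibition by NEM control for full effect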
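USP2 core (10nM final) preincubated 30min RT with compound in 20mM Tris-HCl pH 8.0, 2mM CaCl2, 2mM beta-mercaptoethanol, 0.05% CHAPS; 25nM Ub-CHOP2 plus 25nM reporter substrate added, fluorescence (Ex485/Em531) read after 60min.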
PI5P4K alpha inh: qHTS for Inhibitors of phosphatidylinositol 5-phosphate 4-kinase (PI5P4K); Phosphatidylinositol 5-phosphate 4-kinase type-2 alpha (Homo sapiens), P48426; PI5P4Kalpha enzyme, ADP-Glo luminescence, 60 min; hits give low values; max response, %; 330,000 tested, 1.2% active; AID 652105, 2013; active means max response of -50% or lower; inconclusive means between -30% and -50%; inactive means -30% or higher; further: value at the top dose of about 77 µM
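Enzyme plus substrate dispensed, test compounds pinned in, then ATP (5 microM final) added. After 60 min at RT, ADP-Glo reagent 1 for 45 min and reagent 2 for 30 min preceded luminescence imaging.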
The depositor's hits bear a star; ? = inconclusive; / = not tested or not shown; [ ] = dose if it differs, or a comment. Unless noted, the call rests on the fitted dose curve; in most records, active means well fitted curve in the direction sought with a large enough effect; inconclusive means small, poorly fitted or top-dose-only effect, or another doubt; inactive means no such curve, though single readings can be large; an effect the other way counts as inactive or inconclusive. Unless noted, on the % scale 0 is the no-effect control and ±100 the full control effect.

SMILES | USP1-UAF1 inh | WRN helicase inh | PLK1 PBD block | USP2a block | PI5P4K alpha inh
COc1ccc(Br)c2c1-c1nc(NC(=O)c3ccc(F)cc3)sc1C2 | -6.8% | / | / | / | /
CC(C)(C)NC(=O)NC(=O)CSc1nnc(COc2ccccc2Cl)o1 | -18.7% | -11.3% | -13.1% | 5.5% | 10.7
CC(CNC(=O)CN1C(=O)COc2ccc(S(=O)(=O)N3CCCCCC3)cc21)c1ccccc1 (stereo not given) | -11.2% | / | / | / | /
CCOc1ccccc1NC(=O)N1CCc2c(sc3c2CCCC3)C1c1ccccc1 (stereo not given) | -14.3% | / | / | / | /
Cc1c(C(=O)c2ccc(Cl)cc2Cl)cnc2cc3c(cc12)OCO3 | -14.5% | -7.9% | 29.9µM* | -0.4% | -1.1
c1ccc(Nc2ncnc3sc4c(c23)CCC4)cc1 | -4.5% | -6.4% | -2.1% | -1.0% | /
S=C(c1ccc2c(c1)OCO2)N1CCN(c2cccc(Cl)c2)CC1 | -10.6% | -9.0% | 9.47µM* | / | -8.5
CCOc1ccccc1C(=O)N1CCC(c2nc3ccccc3o2)CC1 | 6.7% | / | / | / | /
COCCn1c(NC(=S)NC(=O)C23CC4CC(CC(C4)C2)C3)cc(=O)[nH]c1=O | -18.7% | 4.1% | ? | 5.6% | ?
Cc1nn(CC(=O)NCCc2ccc(Cl)cc2)c(=O)c2cccn12 | -26.2% | 1.5% | 26.7µM* | 4.0% | -21.5
CC1(C)CC(=O)C2=C(C1)OC(N)=C(C#N)C2c1cc2c(cc1[N+](=O)[O-])OCO2 (stereo not given) | ? | ? | ? | 7.3% | -79.7*
COc1ccc(NC(=O)C(C)Sc2ccccc2)cc1 (stereo not given) | -26.1% | 6.4% | -0.3% | 6.7% | 0.2
CC(=O)N1CCCc2cc(S(=O)(=O)N(C)CC(=O)Nc3cccc(Cl)c3C)ccc21 | -8.2% | / | / | / | /
CN(C)c1ccc(-c2nc3ccccn3c2Nc2ccc3c(c2)OCCO3)cc1 | -14.1% | / | / | / | /
Cc1ccc(C2CC(=O)n3nc(-c4ccc(Cl)cc4)nc3S2)cc1 (stereo not given) | 14.2% | / | / | / | /
COCc1cc(S(=O)c2ccc(Cl)cc2)nc(C)n1 (stereo not given) | ? | 20.3% | 5.32µM* | 0.4% | -11.7
CCn1cc(S(=O)(=O)CC(=O)N2CCc3ccccc32)c2ccccc21 | -20.8% | 5.6% | -4.0% | -4.7% | -1.9
CCn1c(=O)n(CC2CCC(C(=O)NC(C)C)CC2)c(=O)c2sccc21 (stereo not given) | -9.2% | / | / | / | /
CCc1ccc(-n2nc3cc(C)c(NC(=O)c4cc(Cl)ccc4OC)cc3n2)cc1 | -16.4% | / | / | / | /
Cc1ccc([C@@H]2CC=C(C(=O)O)[C@H](c3cccc(Cl)c3)N2S(=O)(=O)c2ccccc2C)cc1 | -7.1% | -4.0% | ? | -9.8% | 2.0
C=C(C)C(=O)Nc1cccc(C2=NOC3(C2)C[C@@H](C(N)=O)N(C(=O)c2ccc(Cl)cc2)C3)c1 (stereo not given in full) | 4.0% | 44.7µM* | 23.8µM* | 7.5% | ?
COc1ccc(CN(C)C(=O)Cn2cc(C)c(=O)[nH]c2=O)cc1OC | -35.4% | 2.3% | 26.7µM* | / | ?
Cc1ccc(CNc2nc(N)c([N+](=O)[O-])c(NCCO)n2)cc1 | -17.3% | 6.7% | 0.3% | 3.1% | ?
COc1ccc(CN(C(=O)/C=C/C(=O)c2ccc(OC)cc2O)C(C(=O)NC2CCCCC2)c2ccncc2)cc1 (stereo not given) | -17.0% | -4.7% | -1.4% | -10.8% | -6.0
COc1ccc(-c2csc(NC(=O)CSc3nc(C)nc4sc(C(=O)O)c(C)c34)n2)cc1 | -26.1% | ? | 18.9µM* | -1.3% | ?
SMILES | USP1-UAF1 inh | WRN helicase inh | PLK1 PBD block | USP2a block | PI5P4K alpha inh
Oc1ccc2cccnc2c1 | -2.5% | 8.6% | 26.7µM* | 2.9% | -13.8
COc1ccccc1OCCCCCCN1CCOCC1 | -4.9% | 6.0% | -4.3% | 2.3% | -4.8
CN(C)c1ccc(C=C(C#N)C(=O)c2ccccc2)cc1Br | / | -3.3%[57.1 µM] | 0.844µM* | / | 0.8
COCCCNC(=O)c1ccccc1C(F)(F)F | -22.3% | 4.2% | 15µM* | 11.5% | -28.4
COc1ccc(-c2cc3nc(-c4ccccc4)cc(N4CCC5(CC4)OCCO5)n3n2)cc1 | -7.9% | -9.2% | -5.7% | -4.2% | /
O=C(CC1CCCC1)Nc1cc(S(=O)(=O)N2CCOCC2)ccc1O | -19.4% | 0.5% | 5.97µM* | 2.5% | ?
Cc1cn(CC2COC(C)(C)O2)c(=O)[nH]c1=O (stereo not given) | 9.5% | -1.0% | 5.97µM* | 0.1% | -24.7
O=[N+]([O-])c1cccc(S(=O)(=O)c2ccc(NCCOCCO)c([N+](=O)[O-])c2)c1 | -10.9% | 3.0% | -4.4% | 3.5% | 5.3
COc1ccc(C(=O)NCc2nc(-c3cccc(C)c3)no2)cc1OC | 10.1% | / | / | / | /
Oc1ccc(CNc2ccc(C(F)(F)F)cc2Cl)c2cccnc12 | / | / | / | 0.2% | /
Cc1n[nH]c2c([N+](=O)[O-])c(=O)[nH]c(=O)n12 | -3.9% | -5.6% | -1.5% | / | -67.1*
O=C(CSc1nnc(CNC(=O)c2ccco2)o1)c1ccc(Cl)cc1 | -13.2% | -0.6% | 26.7µM* | -1.1% | -6.2
CC(/C=C1\SC(=S)N(C(C(=O)O)C(C)C)C1=O)=C\c1ccccc1 (stereo not given) | -24.6% | -11.7% | 23.8µM* | -9.9% | -6.3
CC1CN(C(=O)c2cc([N+](=O)[O-])cc([N+](=O)[O-])c2)CC(C)O1 (stereo not given) | -15.4% | -8.9% | -0.5% | 7.5% | 0.8
Cc1ccc(S(=O)(=O)CCc2nc3ccccc3s2)cc1 | -9.1% | -23.8% | 23.8µM* | 2.7% | 5.0
Cc1ccccc1S(=O)(=O)N1C(c2ccc(Cl)cc2)CC=C(C(=O)O)C1c1cccc(Cl)c1 (stereo not given) | / | 2.6% | 26.7µM* | / | -25.9
O=C(NC1CCCCC1)C(c1cccc2ccccc12)n1c(=O)c(-c2ccco2)nc2ccccc21 (stereo not given) | / | -7.4% | ? | / | -82.2*
Cc1ccc(NCC(=O)c2ccccc2)cc1Cl | -16.4% | -1.6% | -3.4% | -1.0% | /
O=c1cc(N2CCCCC2)c(-c2ccccc2)nn1Cc1c(Cl)cccc1Cl | -16.5% | 1.0% | 26.7µM* | 1.5% | -21.2
CNC(=O)COc1ccc(S(=O)(=O)N2CCCC2)cc1 | -4.5% | -18.6% | 5.32µM* | -1.0% | -27.5
O=C(NCCc1ccc(Cl)cc1)c1nnc(Cc2ccc(Cl)cc2Cl)o1 | -22.6% | / | / | / | /
